Measurements from PubChem BioAssay (Tox21).
Where “and” joins values, the source holds several entries; their conditions need not be identical. Identical values can stand only once. Results filed as inconclusive are left out. Entries that show only a call come without a potency. More than one record can exist for a structure, and the calls need not agree. Calls of active or inactive are those of the source. Unless noted, the call rests on the fitted dose curve; in most records, active means well fitted curve in the direction sought with a large enough effect in the repeat runs; inconclusive means weak or mixed curves; inactive means no such curve, though single readings can be large; an effect the other way counts as inactive or inconclusive.

Tests used:
[1] = biological target: Luciferin 4-monooxygenase (Photinus pyralis) (UniProt P08659); experiment: qHTS assay to identify small molecule inhibitors of firefly luciferase (AID 1224835); further: nearly all actives have a fitted effect of over 25% in size; further: potency means the concentration at half of the fitted maximal effect
Outline: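 Quantitative HTS format; KM concentrations of both substrates. Purified P. pyralis FLuc activity quantified from luminescence images.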

[2] = qHTS assay to identify small molecule agonists of the constitutive androstane receptor (CAR) signaling pathway - cell viability counter screen (AID 1224836); further: nearly all actives have a fitted effect of over 45% in size; further: potency means the concentration at half of the fitted maximal effect
Outline: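 Double-stable HepG2 hepatoma cells (hCAR plus CYP2B6-2.2kb) are treated for 23 h at 37 C with test compounds in 15-point concentration series. PK11195 at 0.75 uM final is co-added. Cell viability is quantified by CellTiter-Fluor.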

[3] = biological target: Nuclear receptor subfamily 1 group I member 3 (Homo sapiens) (UniProt Q14994); experiment: qHTS assay to identify small molecule antagonists of the constitutive androstane receptor (CAR) signaling pathway (AID 1224838); further: nearly all actives have a fitted effect of over 40% in size; further: potency means the concentration at half of the fitted maximal effect
Outline: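 CITCO-stimulated (50 nM final) HepG2 cells stably transfected with hCAR and CYP2B6-2.2kb luciferase were exposed to compounds at 15 concentrations for 24 h at 37 C/5% CO2. A luciferase reagent was added and luminescence recorded after 30 min.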

[4] = biological target: Thyrotropin receptor (Homo sapiens) (UniProt P16473); experiment: qHTS assay to identify small molecule agonists of the thyroid stimulating hormone receptor (TSHR) signaling pathway (AID 1224843; calls by dose curve; further: nearly all actives have a fitted effect of over 45% in size; further: potency means the concentration at half of the fitted maximal effect)
Outline: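 Using 15 concentrations per compound in triplicate, cAMP production was monitored in TSHR-HEK293 cells after 30 min compound incubation at RT; HTRF reagents followed, with fluorescence intensity recorded after 1 h.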

[5] = qHTS assay to identify small molecule agonists of the hypoxia (HIF-1) signaling pathway - cell viability counter screen (AID 1224844; calls by dose curve; further: nearly all actives have a fitted effect of over 50% in size; further: potency means the concentration at half of the fitted maximal effect)
Outline: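 Same wells as the HIF-1 reporter screen; ME-180 cells carrying HRE-bla, 17 hr treatment at 37C; CellTiter-Glo luminescence read after 30 min at room temperature.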

[6] = qHTS assay to identify small molecule antagonists of the estrogen related receptor signaling pathway with the pleiotropic PPARgamma coactivator (PGC) from Tox21 10K library - cell viability counter screen (AID 1224840; active means well fitted cell-killing curve with a large enough effect in the repeat runs, not every such curve was filed as active; further: nearly all actives have a fitted effect of over 40% in size; further: potency means the concentration at half of the fitted maximal effect)
Outline: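 Viability counter screen, PGC/ERR cells: 17.5 h compound exposure at 37 C, CellTiter-Fluor fluorescence endpoint.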

[7] = qHTS assay to identify small molecule antagonists of the constitutive androstane receptor (CAR) signaling pathway - cell viability counter screen (AID 1224837); further: potency means the concentration at half of the fitted maximal effect; nearly all actives have a fitted effect of over 45% in size
Outline: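 In quantitative HTS format, compounds at 15 concentrations were applied to HepG2 cells double-transfected with hCAR and CYP2B6-2.2kb under 50 nM CITCO stimulation; live-cell protease activity was read after 23 hr via CellTiter-Fluor.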

[8] = biological target: Nuclear receptor subfamily 1 group I member 3 (Homo sapiens) (UniProt Q14994); experiment: qHTS assay to identify small molecule agonists of the constitutive androstane receptor (CAR) signaling pathway (AID 1224839); further: nearly all actives have a fitted effect of over 15% in size; further: potency means the concentration at half of the fitted maximal effect
Outline: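 Readout: firefly luciferase luminescence via ONE-Glo. System: HepG2 double-stable for hCAR and CYP2B6-2.2kb. Conditions: 15-point compound titration, PK11195 at 0.75 uM final, 24 h incubation.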

[9] = qHTS assay to identify small molecule agonists of the estrogen related receptor signaling pathway with the pleiotropic PPARgamma coactivator (PGC) from Tox21 10K library (AID 1224842); further: nearly all actives have a fitted effect of over 15% in size
Outline: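 PGC/ERR reporter cells (NTP line) were seeded 2,000 per well, rested 6 h at 37 C/5% CO2, then pin-dosed with compounds in DMSO for 18 h at 37 C; luciferase read by One-Glo luminescence after 30 min at room temperature.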

[10] = qHTS assay to identify small molecule antagonists of the estrogen related receptor signaling pathway with the pleiotropic PPARgamma coactivator (PGC) from Tox21 10K library (AID 1224841; call rule not given here; further: actives are mostly falling curves and most rising ones were filed inactive; nearly all actives have a fitted effect of over 50% in size; further: potency means the concentration at half of the fitted maximal effect)
Outline: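 In the PGC/ERR line, DMSO solutions of test chemicals are pin-delivered to 2,000 cells/well six hours after dispensing. Following eighteen hours' incubation, One-Glo reagent is added and luminescence recorded.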

Chain of Nuclear receptor subfamily 1 group I member 3 (Homo sapiens) (Q14994 whole entry, looked up): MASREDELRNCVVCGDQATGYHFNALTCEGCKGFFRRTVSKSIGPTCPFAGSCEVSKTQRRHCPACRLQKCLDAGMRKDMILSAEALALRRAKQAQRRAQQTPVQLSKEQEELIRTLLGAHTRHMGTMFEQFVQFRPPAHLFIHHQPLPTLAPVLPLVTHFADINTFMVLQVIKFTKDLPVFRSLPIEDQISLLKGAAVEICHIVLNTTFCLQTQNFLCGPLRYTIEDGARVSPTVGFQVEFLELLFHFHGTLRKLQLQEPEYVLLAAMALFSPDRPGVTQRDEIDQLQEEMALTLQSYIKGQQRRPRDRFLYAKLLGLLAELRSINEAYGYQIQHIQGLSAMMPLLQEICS
Chain of Thyrotropin receptor (Homo sapiens) (P16473 whole entry, looked up): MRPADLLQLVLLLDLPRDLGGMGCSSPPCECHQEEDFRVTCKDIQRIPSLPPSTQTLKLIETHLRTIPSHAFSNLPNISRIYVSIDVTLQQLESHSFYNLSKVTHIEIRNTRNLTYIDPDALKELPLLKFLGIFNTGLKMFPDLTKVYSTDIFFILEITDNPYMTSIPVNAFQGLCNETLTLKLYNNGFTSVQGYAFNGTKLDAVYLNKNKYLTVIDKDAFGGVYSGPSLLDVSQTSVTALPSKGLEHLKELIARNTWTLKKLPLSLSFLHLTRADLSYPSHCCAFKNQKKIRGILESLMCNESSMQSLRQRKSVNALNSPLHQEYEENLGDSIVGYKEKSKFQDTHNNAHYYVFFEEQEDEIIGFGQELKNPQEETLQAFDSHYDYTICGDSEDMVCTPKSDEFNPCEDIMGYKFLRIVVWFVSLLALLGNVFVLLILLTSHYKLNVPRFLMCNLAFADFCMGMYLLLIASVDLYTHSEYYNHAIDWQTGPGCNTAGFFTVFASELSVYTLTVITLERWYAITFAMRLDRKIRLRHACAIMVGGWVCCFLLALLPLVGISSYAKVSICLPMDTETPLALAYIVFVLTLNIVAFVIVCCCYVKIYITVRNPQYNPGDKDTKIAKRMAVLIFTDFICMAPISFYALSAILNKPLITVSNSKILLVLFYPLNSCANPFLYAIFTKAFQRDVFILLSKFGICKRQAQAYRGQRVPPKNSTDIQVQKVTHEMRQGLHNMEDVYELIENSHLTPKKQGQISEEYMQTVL
Chain of Luciferin 4-monooxygenase (Photinus pyralis) (P08659 whole entry, looked up): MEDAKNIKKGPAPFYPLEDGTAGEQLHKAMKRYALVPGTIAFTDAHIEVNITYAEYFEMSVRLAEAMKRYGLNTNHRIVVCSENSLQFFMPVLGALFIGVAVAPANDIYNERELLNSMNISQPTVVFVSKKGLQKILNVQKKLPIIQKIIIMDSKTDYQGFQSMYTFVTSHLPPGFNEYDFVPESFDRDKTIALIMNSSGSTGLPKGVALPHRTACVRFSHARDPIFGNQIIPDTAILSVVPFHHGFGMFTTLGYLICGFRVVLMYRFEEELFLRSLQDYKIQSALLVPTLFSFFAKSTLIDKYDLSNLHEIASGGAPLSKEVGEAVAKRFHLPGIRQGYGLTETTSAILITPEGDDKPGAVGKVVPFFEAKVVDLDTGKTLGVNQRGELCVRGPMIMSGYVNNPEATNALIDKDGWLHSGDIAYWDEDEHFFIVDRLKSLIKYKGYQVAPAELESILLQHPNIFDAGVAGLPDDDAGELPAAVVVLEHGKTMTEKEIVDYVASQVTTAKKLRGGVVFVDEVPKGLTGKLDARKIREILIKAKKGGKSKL

CCCCCCC[N+](CC)(CC)CCCCc1ccc(Cl)cc1
Potency [1]: inactive | Potency [2]: inactive | Potency [3]: inactive | Potency [4]: inactive | Potency [5]: inactive

O=C1CCCc2c1cc1ccc3cccc4ccc2c1c34
Potency [1]: 11.4 µM (active) | Potency [2]: inactive | Potency [3]: inactive | Potency [6]: inactive | Potency [4]: inactive | Potency [5]: 44.2 µM (active)

CCCCCCCC/C=C/CCCCCCCC1=NCCN1CCO
Potency [1]: inactive | Potency [7]: 68.6 µM (active) | Potency [3]: 61.1 µM (active) | Potency [8]: inactive | Potency [9]: inactive | Potency [5]: 54.9 µM (active)

CC[C@H](c1ccc(O)cc1)[C@@H](CC)c1ccc(O)cc1
Potency [1]: inactive | Potency [2]: inactive | Potency [3]: 0.473 µM (active) | Potency [5]: 54.9 µM (active) and inactive

CCOC(=O)O[C@H](C)OC(=O)c1ccc2c(c1)cc(C(=O)NC1CCN(C(C)C)CC1)n2Cc1cc(-c2ccc(Cl)s2)on1
Potency [1]: inactive | Potency [7]: 64.1 µM (active) | Potency [3]: 64.1 µM (active) | Potency [8]: inactive | Potency [6]: 22.7 µM (active)

c1cc(C(c2ccc(OCC3CO3)cc2)c2ccc(OCC3CO3)cc2)ccc1OCC1CO1 (stereo not given)
Potency [1]: inactive | Potency [2]: inactive | Potency [4]: inactive

CCC(Cl)C(Cl)C(Cl)CC(Cl)C(Cl)C(C)Cl (stereo not given)
Potency [1]: inactive | Potency [2]: inactive | Potency [6]: inactive

C=CC(=O)OCC(CO)(COC(=O)C=C)COC(=O)C=C
Potency [1]: inactive | Potency [2]: 13.7 µM (active) and 54.5 µM (active) | Potency [10]: 13.7 µM (active) and 24.3 µM (active) | Potency [9]: inactive | Potency [4]: 6.13 µM (active) and 9.69 µM (active)

CCCCN1CCCC[C@H]1C(=O)Nc1c(C)cccc1C
Potency [1]: inactive | Potency [2]: inactive | Potency [6]: inactive | Potency [4]: inactive | Potency [5]: inactive

CC(C)OC(=O)c1cc2c(OCC(O)CNC(C)(C)C)cccc2[nH]1 (stereo not given)
Potency [1]: inactive | Potency [2]: inactive | Potency [5]: inactive

CCN(CC)CCCC(C)Nc1c2ccc(Cl)cc2nc2ccc(OC)cc12 (stereo not given)
Potency [1]: inactive | Potency [2]: inactive | Potency [5]: 16.9 µM (active)

CC(C)(C)NC(=O)[C@@H]1C[C@@H]2CCCC[C@@H]2CN1C[C@@H](O)[C@H](Cc1ccccc1)NC(=O)[C@H](CC(N)=O)NC(=O)c1ccc2ccccc2n1
Potency [1]: inactive | Potency [2]: 31 µM (active) | Potency [8]: inactive | Potency [6]: 31 µM (active) | Potency [9]: inactive | Potency [4]: 27.7 µM (active) | Potency [5]: 55.7 µM (active)

Oc1ccc(N=Nc2ccccc2)cc1
Potency [1]: 9.06 µM (active) | Potency [3]: inactive | Potency [8]: 27.7 µM (active) | Potency [6]: 27.7 µM (active) | Potency [4]: 49.2 µM (active) | Potency [5]: inactive

CCCCCCCCCCCCCCCC[N+](C)(C)CCN(Cc1ccc(OC)cc1)c1ncccn1
Potency [1]: inactive | Potency [8]: inactive | Potency [6]: inactive | Potency [9]: inactive | Potency [4]: inactive | Potency [5]: 21.3 µM (active)

ON=C1CCCC1
Potency [1]: inactive | Potency [3]: inactive | Potency [10]: 63.3 µM (active) | Potency [9]: inactive | Potency [4]: inactive

O=C1c2c(O)ccc(Nc3ccc(CCO)cc3)c2C(=O)c2c([N+](=O)[O-])ccc(O)c21
Potency [1]: 17.8 µM (active) | Potency [3]: inactive | Potency [8]: 27.3 µM (active)

CCCN(CCC)c1c([N+](=O)[O-])cc(C(F)(F)F)c(N)c1[N+](=O)[O-]
Potency [1]: inactive | Potency [7]: 68.4 µM (active) | Potency [8]: 13.6 µM (active) | Potency [9]: inactive | Potency [4]: 6.09 µM (active) | Potency [5]: 13.8 µM (active)

CC(C)(C)CC(C)(C)c1ccc(O)c(Cc2ccc(Cl)cc2Cl)c1
Potency [1]: inactive | Potency [8]: inactive | Potency [6]: 29.8 µM (active) | Potency [4]: inactive

CCN(CCC#N)c1ccc(N=Nc2c(Cl)cc([N+](=O)[O-])cc2Cl)cc1
Potency [1]: 63.3 µM (active) | Potency [3]: inactive | Potency [8]: inactive | Potency [10]: inactive | Potency [9]: inactive | Potency [5]: inactive

Nc1ccc2c3c(cccc13)-c1ccccc1-2
Potency [1]: 22.7 µM (active) | Potency [3]: inactive | Potency [8]: 21.9 µM (active) | Potency [4]: inactive

Nc1ccc2cc(S(=O)(=O)O)cc(O)c2c1N=Nc1ccccc1C(F)(F)F
Potency [1]: 63.3 µM (active) | Potency [3]: inactive | Potency [8]: inactive | Potency [6]: inactive | Potency [9]: inactive | Potency [5]: inactive

CCCC(=O)OC[C@@H](OC(=O)CCC)[C@@H](OC(=O)CCC)[C@H](Cn1c2nc(=O)[nH]c(=O)c-2nc2cc(C)c(C)cc21)OC(=O)CCC
Potency [1]: inactive | Potency [3]: 29.8 µM (active) | Potency [8]: inactive | Potency [9]: inactive | Potency [4]: inactive

NC(=NCCCCCCN=C(N)/N=C(\N)Nc1ccc(Cl)cc1)/N=C(\N)Nc1ccc(Cl)cc1
Potency [1]: inactive | Potency [3]: 60.8 µM (active) and inactive | Potency [4]: inactive | Potency [5]: 24.4 µM (active)

Cc1cccc2c1cc1ccc3cccc4ccc2c1c34
Potency [1]: inactive | Potency [3]: inactive | Potency [8]: 15.7 µM (active) | Potency [6]: inactive | Potency [10]: inactive | Potency [9]: inactive

NC(=O)C1(N2CCCCC2)CCN(CCCN2c3ccccc3CCc3ccc(Cl)cc32)CC1
Potency [1]: inactive | Potency [8]: inactive | Potency [6]: 26.6 µM (active) | Potency [5]: 21.3 µM (active)

CC[C@@]1(O)C(=O)OCc2c1cc1n(c2=O)Cc2cc3c(CN(C)C)c(O)ccc3nc2-1
Potency [1]: inactive | Potency [3]: 0.15 µM (active) | Potency [8]: inactive | Potency [9]: inactive | Potency [4]: inactive

CC(C)n1nc(-c2cc3cc(O)ccc3[nH]2)c2c(N)ncnc21
Potency [1]: inactive | Potency [3]: 15 µM (active) | Potency [8]: inactive | Potency [10]: 0.211 µM (active) | Potency [9]: inactive

COc1ccc(CN2CCN(C(c3ccc(F)cc3)c3ccc(F)cc3)CC2)c(OC)c1OC
Potency [1]: inactive | Potency [8]: inactive | Potency [6]: 26.6 µM (active) | Potency [10]: 11.9 µM (active) | Potency [9]: inactive

O=C(Nc1cccc(C(F)(F)F)c1)c1cc(Br)cc(Br)c1O
Potency [1]: 3.99 µM (active) | Potency [3]: 15.4 µM (active) | Potency [8]: inactive | Potency [6]: 6.86 µM (active) | Potency [4]: inactive

Nc1ccccc1O
Potency [1]: inactive | Potency [3]: inactive | Potency [8]: 24 µM (active) | Potency [9]: inactive | Potency [4]: inactive
